About 79,000 compounds went through this panel and 15% of them were active in at least one assay; those are over-represented in the sample as a whole. Active and inactive are the calls of the source. No stated cut-off is given here; in the data, active means growth inhibition above about 70%; inactive means the rest.
Legend:
[1] = NCI Yeast Anticancer Drug Screen. Data for the rad52 strain (AID 147);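 further: 0% = growth of vehicle-treated control cultures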; conditions: S. cerevisiae rad52 mutant growth inhibition, hits give high values
Outline: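 Compounds are applied to a genetically defined yeast strain lacking normal DNA damage repair, and inhibition of growth is expressed relative to cultures given vehicle only.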

[2] = NCI Yeast Anticancer Drug Screen. Data for the wt1 strain (AID 149);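 further: 0% = growth of vehicle-treated wt1 cultures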; conditions: S. cerevisiae wt1 strain (SPY 50644) growth inhibition, hits give high values
Outline: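 Each compound is tested on wt1 yeast and the loss of growth versus vehicle gives the inhibition value.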

[3] = NCI Yeast Anticancer Drug Screen. Data for the rad50EPP+ strain (AID 151);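 further: 0% = growth of vehicle-treated control cultures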; conditions: S. cerevisiae rad50 mutant strain, hits give high values
Outline: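 Compounds were applied to the rad50EPP+ yeast strain, which bears a defined DNA repair alteration, and growth inhibition was determined relative to vehicle-treated cultures.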

[4] = NCI Yeast Anticancer Drug Screen. Data for the mgt1 strain (AID 153); conditions: S. cerevisiae mgt1 mutant growth inhibition, hits give high values
Outline: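 Strain: mgt1 yeast, one of a set carrying defined DNA damage repair or cell cycle control alterations. Compound-treated growth compared with vehicle.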

[5] = NCI Yeast Anticancer Drug Screen. Data for the rad50 strain (AID 155);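 further: 0% = growth of vehicle-only cultures of the same strain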; conditions: S. cerevisiae rad50 strain growth inhibition, hits give high values
Outline: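 Vehicle-treated cultures provide the reference for the growth inhibition reported for compound-exposed, repair-deficient yeast.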

[6] = NCI Yeast Anticancer Drug Screen. Data for the mec2-1 strain (AID 157); conditions: S. cerevisiae mec2-1 strain, hits give high values
Outline: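 Strain: mec2-1 (DNA repair/cell cycle alteration). Compound exposure, then growth measured; inhibition expressed relative to vehicle.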

[7] = NCI Yeast Anticancer Drug Screen. Data for the rad14 strain (AID 159);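 further: 0% = growth of vehicle-treated control cultures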; conditions: S. cerevisiae rad14 strain growth inhibition, hits give high values
Outline: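 Inhibition of growth is reported for a repair-deficient yeast mutant following compound treatment, calculated relative to cultures that received vehicle.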

[8] = NCI Yeast Anticancer Drug Screen. Data for the sgs1 mgt1 strain (AID 161);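 further: 0% = growth of cultures given vehicle only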; conditions: S. cerevisiae sgs1 mgt1 strain, hits give high values
Outline: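 Test agents were incubated with a DNA-repair-mutant yeast strain. Growth was then read and compared against vehicle-treated controls.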

[9] = NCI Yeast Anticancer Drug Screen. Data for the CLN2oe strain (AID 163);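 further: 0% = growth of vehicle-only control cultures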; conditions: S. cerevisiae CLN2oe strain, hits give high values
Outline: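 Growth of a genetically modified yeast strain is measured after compound exposure and compared with cultures given vehicle alone.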

[10] = NCI Yeast Anticancer Drug Screen. Data for the cln2 rad14 strain (AID 165);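 further: 0% = growth equal to vehicle treated cultures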; conditions: S. cerevisiae cln2 rad14 strain, hits give high values
Outline: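 Compounds are applied to the cln2 rad14 yeast strain, and growth is then compared with that of vehicle-treated cultures to give inhibition.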

[11] = NCI Yeast Anticancer Drug Screen. Data for the bub3 strain (AID 167); conditions: S. cerevisiae bub3 mutant strain, hits give high values
Outline: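 Mutant yeast screening strain plus compound; vehicle-treated cultures serve as the 0% inhibition reference.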

[12] = NCI Yeast Anticancer Drug Screen. Data for the sgs1 strain (AID 173);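 further: 0% = growth of vehicle-only control cultures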; conditions: S. cerevisiae sgs1 mutant, hits give high values
Outline: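 Growth of a yeast strain bearing a defined genetic alteration is measured after compound treatment. Inhibition is expressed relative to vehicle-only controls.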

[13] = NCI Yeast Anticancer Drug Screen. Data for the mlh1 rad18 strain (AID 175); conditions: S. cerevisiae mlh1 rad18 strain growth inhibition, hits give high values
Outline: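 Read-out is yeast growth inhibition, calculated against vehicle-only controls. The compound was applied to a strain engineered with DNA damage repair alterations.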

[14] = NCI Yeast Anticancer Drug Screen. Data for the rad18 strain (AID 177); conditions: S. cerevisiae rad18 mutant growth inhibition, hits give high values
Outline: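 Growth of the mutant yeast strain after compound exposure, normalised to vehicle-only cultures.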

[15] = NCI Yeast Anticancer Drug Screen. Data for the wt2 strain (AID 169); conditions: S. cerevisiae wt2 strain growth inhibition, hits give high values
Outline: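 This strain belongs to a panel of yeast strains with defined genetic alterations in DNA damage repair or cell cycle control. Compounds are applied, and growth inhibition is measured against vehicle-treated cultures.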

[16] = NCI Yeast Anticancer Drug Screen. Data for the mlh1 strain (AID 171);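 further: 0% = growth of vehicle-treated control cultures of the same strain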; conditions: S. cerevisiae mlh1 strain growth inhibition, hits give high values
Outline: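 Growth of the mutant yeast strain after compound exposure, expressed as inhibition relative to vehicle-only controls.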

[17] = at 5.0 µM (retest, dose inferred, filed as 0.5)
[18] = at 50.0 µM (retest, dose inferred, filed as 5.0)

Measured: growth inhibition

O=[N+]([O-])c1ccc(C(c2c[nH]c3ccccc23)c2c[nH]c3ccccc23)cc1
active: [1]; at 1.2 µM 82% | [1]; at 3.7 µM 97% | [1]; at 11.0 µM 95% | [1]; at 33.0 µM 90% | [1]; at 100.0 µM 82% | [2]; at 3.7 µM 97% | [2]; at 11.0 µM 96% | [2]; at 33.0 µM 92% | [2]; at 100.0 µM 89% | [4]; at 3.7 µM 99% | [4]; at 11.0 µM 97% | [4]; at 33.0 µM 94% | [4]; at 100.0 µM 87% | [5]; at 1.2 µM 84% | [5]; at 3.7 µM 85% | [5]; [17] 79% | [5]; at 11.0 µM 94% | [5]; at 33.0 µM 89% | [5]; [18] 89% | [5]; at 50.0 µM 93.2% | [5]; at 100.0 µM 79% | [6]; at 3.7 µM 99% | [6]; at 11.0 µM 97% | [6]; at 33.0 µM 94% | [6]; [18] 95% | [6]; at 50.0 µM 93.8% | [6]; at 100.0 µM 88% | [7]; at 3.7 µM 98% | [7]; at 11.0 µM 97% | [7]; at 33.0 µM 93% | [7]; at 100.0 µM 84% | [8]; [17] 82% | [8]; [18] 95% | [8]; at 50.0 µM 92.9% | [9]; at 3.7 µM 98% | [9]; at 11.0 µM 96% | [9]; at 33.0 µM 92% | [9]; at 100.0 µM 86% | [10]; [18] 93% | [10]; at 50.0 µM 88.1% | [11]; at 3.7 µM 98% | [11]; at 11.0 µM 96% | [11]; at 33.0 µM 93% | [11]; [18] 96% | [11]; at 50.0 µM 94.3% | [11]; at 100.0 µM 86% | [12]; at 3.7 µM 98% | [12]; at 11.0 µM 97% | [12]; at 33.0 µM 95% | [12]; at 100.0 µM 88% | [13]; [17] 93% | [13]; [18] 92% | [13]; at 50.0 µM 93% | [14]; at 3.7 µM 98% | [14]; at 11.0 µM 96% | [14]; at 33.0 µM 92% | [14]; at 100.0 µM 86%
inactive: [2]; at 1.2 µM 12% | [3]; at 1.2 µM 10% | [3]; at 3.7 µM 9% | [3]; at 11.0 µM 3% | [3]; at 33.0 µM 2% | [3]; at 100.0 µM -14% | [4]; at 1.2 µM 18% | [6]; at 1.2 µM 22% | [6]; [17] 10% | [7]; at 1.2 µM 25% | [9]; at 1.2 µM 40% | [10]; [17] 14% | [11]; at 1.2 µM 24% | [11]; [17] 45% | [12]; at 1.2 µM 33% | [14]; at 1.2 µM 66%

CN(CCOc1ccc(Cl)cc1)CCOc1ccc(Cl)cc1
inactive: [1]; at 1.2 µM 8% | [1]; at 3.7 µM 18% | [1]; at 11.0 µM 50% | [2]; at 1.2 µM 7% | [2]; at 3.7 µM 7% | [2]; at 11.0 µM 10% | [2]; at 33.0 µM 39% | [3]; at 1.2 µM 4% | [3]; at 3.7 µM 7% | [3]; at 11.0 µM 7% | [3]; at 33.0 µM 3% | [3]; at 100.0 µM 56% | [4]; at 1.2 µM 3% | [4]; at 3.7 µM 13% | [4]; at 11.0 µM 57% | [5]; at 1.2 µM 11% | [5]; at 3.7 µM 17% | [5]; [17] 13% | [5]; at 11.0 µM 51% | [6]; at 1.2 µM 12% | [6]; at 3.7 µM 16% | [6]; [17] 5% | [6]; at 11.0 µM 36% | [7]; at 1.2 µM 28% | [7]; at 3.7 µM 25% | [7]; at 11.0 µM 48% | [8]; [17] 25% | [9]; at 1.2 µM 20% | [9]; at 3.7 µM 18% | [9]; at 11.0 µM 50% | [11]; at 1.2 µM 16% | [11]; at 3.7 µM 23% | [11]; [17] 10% | [11]; at 11.0 µM 60% | [15]; at 1.2 µM 8% | [15]; at 3.7 µM 11% | [15]; at 11.0 µM 26% | [16]; at 1.2 µM 13% | [16]; at 3.7 µM 17% | [16]; at 11.0 µM 41% | [12]; at 1.2 µM 18% | [12]; at 3.7 µM 23% | [12]; at 11.0 µM 48% | [13]; [17] 22% | [14]; at 1.2 µM 14% | [14]; at 3.7 µM 11% | [14]; at 11.0 µM 23%
active: [1]; at 33.0 µM 90% | [1]; at 100.0 µM 99% | [2]; at 100.0 µM 99% | [4]; at 33.0 µM 98% | [4]; at 100.0 µM 99% | [5]; at 33.0 µM 97% | [5]; [18] 97% | [5]; at 50.0 µM 99.2% | [5]; at 100.0 µM 99% | [6]; at 33.0 µM 93% | [6]; [18] 99% | [6]; at 50.0 µM 99.5% | [6]; at 100.0 µM 99% | [7]; at 33.0 µM 99% | [7]; at 100.0 µM 99% | [8]; [18] 99% | [8]; at 50.0 µM 99.7% | [9]; at 33.0 µM 90% | [9]; at 100.0 µM 99% | [11]; at 33.0 µM 97% | [11]; [18] 98% | [11]; at 50.0 µM 99.6% | [11]; at 100.0 µM 97% | [15]; at 33.0 µM 89% | [15]; at 100.0 µM 99% | [16]; at 33.0 µM 98% | [16]; at 100.0 µM 99% | [12]; at 33.0 µM 98% | [12]; at 100.0 µM 99% | [13]; [18] 99% | [13]; at 50.0 µM 99.5% | [14]; at 33.0 µM 80% | [14]; at 100.0 µM 99%
